Source: PubChem BioAssay (NCATS)
Results filed as inconclusive are left out. Activity calls are given as the source filed them. Unless noted, calls come from the whole dose curve; as a rule, active = well fitted curve in the direction sought with a large enough effect; inconclusive = small, poorly fitted or top-dose-only effect, or another doubt; inactive = no such curve, though single readings can be large; an effect the other way counts as inactive or inconclusive.

Key:
[1] = S16 Schwann cell viability assay (CellTiter-Glo assay) (AID 624031);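 note: native untransfected S16 rat Schwann cells; cellular ATP luminescence as a viability measure; nearly all actives have a fitted effect of over 70% in size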
Procedure, shortened: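 Rat S16 Schwann cells without reporter constructs received compound or DMSO for 24 h at 37 °C under 5% CO2. Cellular ATP was then quantified by CellTiter-Glo luminescence, with vehicle wells defined as 0% activity and cell-free wells as reference.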

[2] = S16 Schwann cell PMP22 intronic element firefly luciferase assay (AID 624032); note: nearly all actives have a fitted effect of over 30% in size
Procedure, shortened: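 Luciferase reporter of PMP22 intronic-element expression in stably transfected S16 rat Schwann cells, read by ONE-Glo luminescence after 24 h compound exposure at 37 C. Activity scaled between DMSO (0%) and positive-control PTC124; concentration-effect curves quality-classified.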

[3] = S16 Schwann cell PMP22 intronic element beta-lactamase assay (AID 624044; calls by dose curve; note: nearly all actives have a fitted effect of over 15% in size)
Procedure, shortened: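 Beta-lactamase reporter under a PMP22 intronic regulatory element in stable S16 rat Schwann cells; 24 h compound exposure. 460 nm blue signal normalized between DMSO (0%) and potassium clavulanate, with 535 nm FRET tracking viability; curves classed by r2 and response.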

[4] = test system: AA1029; experiment: qHTS profiling for inhibitors of Plasmodium falciparum proliferation (AID 504749); note: nearly all actives have a fitted effect of over 60% in size; note: potency is the fitted concentration of half-maximal effect; conditions: P. falciparum in erythrocytes, SYBR Green DNA, 72 h; series mostly up to 28.7 µM
Procedure, shortened: (§1)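 SYBR Green fluorescence of parasite DNA, read after lysis and overnight dark incubation, measured growth over 72 h in erythrocyte culture at 0.3% parasitemia and 2.5% hematocrit. Data normalised to DMSO and 0.29 uM artemisinin, with plate-drift correction.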

[5] = test system: CP211; experiment: as above; conditions: P. falciparum in erythrocytes, SYBR Green DNA, 72 h; series mostly up to 28.7 µM
Procedure, shortened: as §1

[6] = test system: CP217; experiment: as above; conditions: P. falciparum in erythrocytes, SYBR Green DNA, 72 h; series mostly up to 28.7 µM
Procedure, shortened: as §1

[7] = test system: CP252; experiment: as above; conditions: P. falciparum in erythrocytes, SYBR Green DNA, 72 h; series mostly up to 28.7 µM
Procedure, shortened: as §1

[8] = test system: CP297; experiment: as above; conditions: P. falciparum in erythrocytes, SYBR Green DNA, 72 h; series mostly up to 28.7 µM
Procedure, shortened: as §1

[9] = test system: CP315; experiment: as above; conditions: P. falciparum in erythrocytes, SYBR Green DNA, 72 h; series mostly up to 28.7 µM
Procedure, shortened: as §1

[10] = test system: JCK; experiment: as above; conditions: P. falciparum in erythrocytes, SYBR Green DNA, 72 h; series mostly up to 28.7 µM
Procedure, shortened: as §1

[11] = test system: PC15; experiment: as above; conditions: P. falciparum in erythrocytes, SYBR Green DNA, 72 h; series mostly up to 28.7 µM
Procedure, shortened: as §1

[12] = test system: TAB165; experiment: as above; conditions: P. falciparum in erythrocytes, SYBR Green DNA, 72 h; series mostly up to 28.7 µM
Procedure, shortened: as §1

[13] = NCATS anti-infectives library activity on HEK293 viability as a counter-qHTS vs the C. elegans viability qHTS (AID 1745854);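 note: HEK293 cells exposed to compounds for 24 hr before the viability read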
Procedure, shortened: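 Counter-screen for cytotoxicity: HEK293, 24 hr, 37C, compounds up to 41.7 uM final (a dilution series, 1:5). Readout CellTiter-Glo luminescence, 10 min RT. Digitonin control, 83.3 uM final.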

[14] = Confirmatory screen GU Rhodamine qHTS for Zika virus inhibitors qHTS (AID 1347157); note: potency is the fitted concentration of half-maximal effect; nearly all actives have a fitted effect of over 70% in size
Procedure, shortened: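 In dose–response format, inhibition of unlinked protease (25 nM) was measured with 1.5 microM bis-peptide Rhodamine110 substrate. Aprotinin served as the intraplate control.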

[15] = Confirmatory screen NINDS Rhodamine qHTS for Zika virus inhibitors (AID 1347161); note: potency is the fitted concentration of half-maximal effect; nearly all actives have a fitted effect of over 60% in size
Procedure, shortened: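 In 10 mM Tris-HCl pH 8.0 containing 0.01% Tween 20, linked NS2B-NS3 protease (25 nM final) is exposed to test compounds for 15 min. Cleavage of 1.5 microM Rhodamine110 substrate is tracked by fluorescence over 15 min.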

[16] = biological target: Mitogen-activated protein kinase 10 (Mus musculus) (UniProt Q61831); experiment: JNK3 AlphaScreen Assay (AID 530; active = well fitted curve in either direction with a large enough effect, not every such curve was filed as active;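 note: kinase came from lysate of stimulated human HepG2 cells; signal reports phosphorylation of biotinylated GST-cJun 1-79 at Ser73 with 10 µM ATP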)
Procedure, shortened: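 qHTS titrations with 15 min compound pre-incubation before adding ATP (10 uM final). Read-out: AlphaScreen of Ser73-phosphorylated biotin-GST-cJun using HepG2 lysate JNK3 activated by IL-1β and TNFα.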

[17] = biological target: Cytochrome P450 2C9 (Homo sapiens) (UniProt P11712); experiment: qHTS Assay for Inhibitors and Substrates of Cytochrome P450 2C9 (AID 883); note: potency is the fitted concentration of half-maximal effect; nearly all actives have a fitted effect of over 60% in size
Procedure, shortened: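 Inhibition of CYP2C9 is scored as loss of luminescence, with 57uM sulphaphenazole defining 100% inhibition. Substrate Luciferin-H is used at 100uM, equal to its KM; enzyme at 10nM in 25mM KPO4, 60 min at 37C with NADPH regeneration.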

[18] = biological target: Muscarinic acetylcholine receptor M1 (Rattus norvegicus) (UniProt P08482); experiment: qHTS Assay for Antagonists of Acetylcholine Muscarinic M1 Receptor: Measurement of IP-One Response (AID 944); note: nearly all actives have a fitted effect of over 75% in size
Procedure, shortened: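 Antagonist mode with rat M1 receptor transfected into CHO cells. Compound is added first for 10 min, carbachol at its EC80 follows for 30 min, and lysis reagents then allow TR-FRET detection of accumulated IP1.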

[19] = biological target: Pyruvate kinase (Leishmania mexicana) (UniProt Q27686); experiment: qHTS Validation Assay for Inhibitors of Leishmania Mexicana Pyruvate Kinase (AID 945)
Procedure, shortened: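 An endpoint luciferase assay: 0.2 nM LmPYK E451W turns over 0.5 mM PEP with 0.1 mM ADP for 1 h at room temperature, pH 7.2, before PKLight addition. Values are normalized to DMSO-only wells.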

[20] = biological target: Pyruvate kinase PKM (Homo sapiens) (UniProt P14618); experiment: qHTS Assay for Activators of Human Muscle Pyruvate Kinase (AID 954; active = well fitted curve in the direction sought with a large enough effect, not every such curve was filed as active)
Procedure, shortened: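 Screening used highly purified human pyruvate kinase M2 under submaximal activity, with PEP at its Km and ADP below Km. After an hour at room temperature, ATP was read by luciferase luminescence.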

Measured: Potency

Pyruvate kinase PKM (Homo sapiens), sequence (P14618 whole entry, looked up): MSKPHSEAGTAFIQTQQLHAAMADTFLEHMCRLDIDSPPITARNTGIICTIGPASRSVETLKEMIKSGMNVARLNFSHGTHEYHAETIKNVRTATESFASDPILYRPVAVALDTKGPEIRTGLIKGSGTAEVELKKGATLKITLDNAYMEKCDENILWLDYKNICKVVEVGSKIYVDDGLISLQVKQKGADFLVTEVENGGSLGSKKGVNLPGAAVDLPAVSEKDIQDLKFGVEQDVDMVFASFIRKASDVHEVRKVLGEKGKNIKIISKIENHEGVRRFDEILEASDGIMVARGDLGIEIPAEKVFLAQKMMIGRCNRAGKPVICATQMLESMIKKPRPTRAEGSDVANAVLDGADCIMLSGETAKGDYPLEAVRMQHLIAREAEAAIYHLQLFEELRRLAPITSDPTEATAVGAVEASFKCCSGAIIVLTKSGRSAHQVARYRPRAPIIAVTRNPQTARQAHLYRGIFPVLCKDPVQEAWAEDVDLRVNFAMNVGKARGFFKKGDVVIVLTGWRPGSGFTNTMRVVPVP
Muscarinic acetylcholine receptor M1 (Rattus norvegicus), sequence (P08482 whole entry, looked up): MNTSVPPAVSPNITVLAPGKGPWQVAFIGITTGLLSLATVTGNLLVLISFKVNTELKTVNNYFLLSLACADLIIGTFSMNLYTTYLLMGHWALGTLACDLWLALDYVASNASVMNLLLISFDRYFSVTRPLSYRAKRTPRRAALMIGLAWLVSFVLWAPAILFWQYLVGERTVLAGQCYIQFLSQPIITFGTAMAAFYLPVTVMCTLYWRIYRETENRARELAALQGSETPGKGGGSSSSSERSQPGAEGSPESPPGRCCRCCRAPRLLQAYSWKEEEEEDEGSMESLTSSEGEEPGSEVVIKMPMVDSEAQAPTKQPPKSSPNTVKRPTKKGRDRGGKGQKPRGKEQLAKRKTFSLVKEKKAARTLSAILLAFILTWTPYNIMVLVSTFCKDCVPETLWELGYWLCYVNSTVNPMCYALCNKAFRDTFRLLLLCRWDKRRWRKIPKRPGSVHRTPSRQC
Pyruvate kinase (Leishmania mexicana), sequence (Q27686 2-499 E452W): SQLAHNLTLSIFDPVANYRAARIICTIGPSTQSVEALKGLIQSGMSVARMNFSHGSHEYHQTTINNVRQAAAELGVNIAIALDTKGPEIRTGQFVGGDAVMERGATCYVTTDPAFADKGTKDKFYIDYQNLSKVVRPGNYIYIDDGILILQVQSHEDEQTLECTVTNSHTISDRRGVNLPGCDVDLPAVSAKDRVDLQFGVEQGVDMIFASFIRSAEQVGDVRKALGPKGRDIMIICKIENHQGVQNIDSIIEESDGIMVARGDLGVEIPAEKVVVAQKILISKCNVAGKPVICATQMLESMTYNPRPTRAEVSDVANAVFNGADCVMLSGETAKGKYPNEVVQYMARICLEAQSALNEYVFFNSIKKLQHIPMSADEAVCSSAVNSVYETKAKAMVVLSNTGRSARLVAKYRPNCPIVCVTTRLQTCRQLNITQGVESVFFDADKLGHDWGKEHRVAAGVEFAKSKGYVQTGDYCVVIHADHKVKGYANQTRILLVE
Cytochrome P450 2C9 (Homo sapiens), sequence (P11712 whole entry, looked up): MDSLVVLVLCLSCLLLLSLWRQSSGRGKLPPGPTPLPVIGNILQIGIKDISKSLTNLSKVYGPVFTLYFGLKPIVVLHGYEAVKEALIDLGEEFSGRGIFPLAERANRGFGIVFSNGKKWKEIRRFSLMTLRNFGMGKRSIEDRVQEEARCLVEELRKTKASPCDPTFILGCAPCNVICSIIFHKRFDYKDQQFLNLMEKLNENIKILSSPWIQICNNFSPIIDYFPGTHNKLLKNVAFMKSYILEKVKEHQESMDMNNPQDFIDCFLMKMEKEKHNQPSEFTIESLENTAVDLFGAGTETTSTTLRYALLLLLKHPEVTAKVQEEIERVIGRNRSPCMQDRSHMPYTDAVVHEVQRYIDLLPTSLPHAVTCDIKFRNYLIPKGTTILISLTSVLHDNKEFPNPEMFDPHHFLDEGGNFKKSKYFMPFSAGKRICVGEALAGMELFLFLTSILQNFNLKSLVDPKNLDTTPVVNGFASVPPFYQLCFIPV

O=C(CC1NCCC[C@H]1O)Cn1cnc2cc(Br)c(Cl)cc2c1=O (stereo not given in full)
inactive: [1] | [2] | [3]
active: [4] 1 µM | [5] 3.38 µM | [6] 3.16 µM | [7] 1.12 µM | [8] 3.38 µM | [9] 3.01 µM | [10] 2.82 µM | [11] 0.891 µM | [12] 1 µM

CCCCC(=O)N(Cc1ccc(-c2ccccc2-c2nn[nH]n2)cc1)C(C(=O)O)C(C)C (stereo not given)
inactive: [1] | [2] | [4] | [5] | [6] | [7] | [8] | [9] | [10] | [11]

CN(C)CC(=O)Nc1ccc2[nH]c(=O)c3ccccc3c2c1
inactive: [13]

Cc1ccn(-c2cc(Cl)ccc2[C@@H](Oc2cc(-c3ccc(C[C@H](N)C(=O)O)cc3)nc(N)n2)C(F)(F)F)n1
active: [14] 22.1 µM | [15] 24.8 µM

O=C(O)c1ccc(O)c2ncc(N3CCCN(CCc4cccc5ccccc45)CC3)cc12
active: [14] 13.9 µM | [15] 13.9 µM

Cc1nc2c(O)cccc2c(=O)[nH]1
active: [17] 3.98 µM
inactive: [16] | [13]

CN1CCN(CCC=C2c3ccccc3Sc3ccc(S(=O)(=O)N(C)C)cc32)CC1
active: [12] 8.91 µM
inactive: [18] | [19] | [20] | [3]

O=C(O)c1ccc2c3c1cccc3c(=O)n1c3ccccc3nc21
active: [17] 0.158 µM

CC(C)=CCC/C(C)=C/CC/C(C)=C/CSc1ccccc1C(=O)O
inactive: [16] | [18] | [19] | [20]
